Screen size: about 5,600 compounds; about 390 (7%) showed an effect of 50% or more. The full list was thinned out, with strong results kept by preference.

The target of experiment [1] is T1, Protein deacetylase HDAC6 (Homo sapiens) (UniProt Q9UBN7).
T1 sequence (whole entry): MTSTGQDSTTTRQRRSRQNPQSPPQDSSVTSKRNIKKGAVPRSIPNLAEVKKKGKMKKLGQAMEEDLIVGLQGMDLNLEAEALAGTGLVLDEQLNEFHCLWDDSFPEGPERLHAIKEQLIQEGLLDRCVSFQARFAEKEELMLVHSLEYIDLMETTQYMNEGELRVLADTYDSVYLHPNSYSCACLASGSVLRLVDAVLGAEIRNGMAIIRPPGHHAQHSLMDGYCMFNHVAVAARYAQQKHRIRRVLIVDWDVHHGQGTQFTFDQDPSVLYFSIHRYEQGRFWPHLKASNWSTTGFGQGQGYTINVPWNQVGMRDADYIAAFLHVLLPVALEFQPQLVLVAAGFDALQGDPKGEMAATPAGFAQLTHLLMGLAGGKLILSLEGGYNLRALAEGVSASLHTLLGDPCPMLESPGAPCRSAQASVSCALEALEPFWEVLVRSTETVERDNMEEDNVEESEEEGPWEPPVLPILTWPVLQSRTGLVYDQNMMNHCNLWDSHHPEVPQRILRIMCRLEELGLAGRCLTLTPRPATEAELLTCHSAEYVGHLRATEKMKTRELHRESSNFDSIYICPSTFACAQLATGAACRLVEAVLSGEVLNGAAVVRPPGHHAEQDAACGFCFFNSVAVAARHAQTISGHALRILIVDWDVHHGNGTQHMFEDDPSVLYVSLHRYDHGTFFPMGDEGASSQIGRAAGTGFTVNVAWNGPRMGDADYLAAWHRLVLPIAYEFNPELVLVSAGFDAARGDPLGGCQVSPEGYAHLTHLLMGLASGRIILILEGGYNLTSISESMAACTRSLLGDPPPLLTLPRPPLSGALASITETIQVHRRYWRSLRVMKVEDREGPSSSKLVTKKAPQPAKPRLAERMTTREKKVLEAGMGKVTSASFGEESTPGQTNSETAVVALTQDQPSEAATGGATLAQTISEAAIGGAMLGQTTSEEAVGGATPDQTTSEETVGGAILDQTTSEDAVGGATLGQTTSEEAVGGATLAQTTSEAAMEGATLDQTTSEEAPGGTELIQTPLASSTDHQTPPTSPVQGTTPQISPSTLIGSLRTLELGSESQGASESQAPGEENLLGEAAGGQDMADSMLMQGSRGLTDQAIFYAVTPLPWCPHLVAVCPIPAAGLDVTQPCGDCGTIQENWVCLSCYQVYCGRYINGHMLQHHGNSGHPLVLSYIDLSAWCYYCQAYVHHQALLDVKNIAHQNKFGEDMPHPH
The conditions noted are these: at 10 µM.

Experiment [2] addresses Protein deacetylase HDAC6 (Homo sapiens) (UniProt Q9UBN7). The conditions noted are these: at 10 µM. The source holds these as a separate data set.

In the case of `CC(C)(C(=O)O)c1ccc(C(=O)CCCN2CCC(OC(c3ccccc3)c3ccccc3)CC2)cc1`, in experiment [1], the inhibition (as a rule, the drop in the measured response relative to a control, in per cent) is 3.08%. With `CC(O)C(CO)NC(=O)C1CSSCC(NC(=O)C(N)Cc2ccccc2)C(=O)NC(Cc2ccccc2)C(=O)NC(Cc2c[nH]c3ccccc23)C(=O)NC(CCCCN)C(=O)NC(C(C)O)C(=O)N1` (centres undefined), the inhibition in experiment [1] stood at 19.6%. On to NYSTATIN, CHEMBL5465559, for which, in experiment [2], the inhibition came out at 30.5%.

`c1ccc2c(c1)Nc1ccccc1S2`: in experiment [1], the inhibition amounted to 74.6%. As for `C=CC(=O)N1CCC[C@@H](n2c(=O)n(-c3ccc(Oc4ccccc4)cc3)c3c(N)ncnc32)C1`, the inhibition in experiment [1] came to 9.93%. On the same count and under the same terms, with `CCCC(=O)c1cc(F)ccc1OCC(O)CNC(C)(C)C` (centres undefined) the figure was -1.16%; with `Cc1cc(C(=O)Nc2cccc(C(=O)Nc3cccc(C(F)(F)F)c3)c2)on1`, 16.4%. With `Cn1cccc1/C=C1\C(=O)NC(=O)c2ccccc21`, the inhibition in experiment [1] is 61.5%. For the compound `CCNC(=O)[C@@H]1CCCN1C(=O)[C@H](CCCNC(=N)N)NC(=O)[C@H](CC(C)C)NC(=O)[C@@H](C)NC(=O)[C@H](Cc1ccc(O)cc1)NC(=O)[C@H](CO)NC(=O)[C@H](Cc1c[nH]c2ccccc12)NC(=O)[C@H](Cc1cnc[nH]1)NC(=O)[C@@H]1CCC(=O)N1`, the inhibition in experiment [1] turned out to be 41.1%.

In the case of `O=C(Nc1cc(C(F)(F)F)cc(C(F)(F)F)c1)Nc1c(Br)cc(Br)cc1-c1nnn[nH]1`, the inhibition in experiment [1] came to 0.45%. Turning to `O=C1NC(=O)c2c1c1c3ccccc3n3c1c1c2c2ccccc2n1C1CCC3O1`, the inhibition in experiment [1] is 1.84%. Same read-out and setting: as for `C[C@@H]([C@H](O)c1ccccc1)N(C)C`, the figure is -0.94%; as for `CCOC(=O)c1ccc(-c2ccc(OC(=O)N(C)Cc3cccc(-c4ccncc4)c3)cc2)cc1`, 5%. Same read-out and setting: as for `Cc1c(CN(C)C(=O)/C=C/c2cnc3c(c2)CCC(=O)N3)oc2ccccc12`, the figure is 77.1%; as for `Cc1cc(C)c(NC(=O)N(Cc2ccc3c(c2)Cc2ccccc2-3)C2CCCCCC2)c(C)c1`, 0.9%.

As to `Cc1cnc(Nc2ccc(F)cc2Cl)nc1-c1c[nH]c(C(=O)N[C@H](CO)c2cccc(Cl)c2)c1`, the inhibition in experiment [1] turned out to be 54.4%.

Consider `CN(CCOP(=O)(O)O)C(=N)N`, for which the inhibition in experiment [1] is 20.7%. On the same count and under the same terms, as for `COc1ccccc1OC(=O)CNC(=O)Cc1ccc(C(=O)c2ccc(C)cc2)n1C`, the figure is 27.4%.

Regarding `CCCCCCCCCCCCCCCc1cccc(OCC(=O)NCCO)c1`, the inhibition in experiment [1] is -3.57%. As for `O=C(Nc1ccncc1)C(=O)c1cn(Cc2ccc(Cl)cc2)c2ccccc12`, in experiment [1], the inhibition was determined as 11.2%. As for `CN1CCN(c2ccc3ccccc3n2)CC1`, the inhibition in experiment [1] is 44.6%. Same read-out and setting: with `COc1cc(C(=O)c2c(C)oc3c(O)c(OC)ccc23)cc(OC)c1OC` the figure was 31.9%; with `CN1CC[C@@H](NC(=O)Nc2ccc(C#N)cc2)C[C@@H]1c1nc2ccccc2[nH]1`, -9.46%.

For the compound `O=C(Nc1ccc(S(=O)(=O)Nc2ccccc2Cl)c(Cl)c1)c1ccccn1`, the inhibition in experiment [1] is 50.8%. The same measure, in the same setting: as for `CCC[S+]([O-])c1ccc2[nH]c(NC(=O)OC)nc2c1` (centres undefined), the figure is 18.6%. Take `O=C(NCC1CCOCC1)c1cnc(Nc2ccc(Cl)cc2Cl)nc1C(F)(F)F`: the inhibition in experiment [1] came out at -5.57%. Same read-out and setting: as for `O=C(O)CC(S)C(=O)O` (centres undefined), the figure is 18.6%.

Regarding `O=c1c2ccccc2[se]n1-c1ccccc1`, the inhibition in experiment [1] worked out at 107%.

Take `Cc1ncc([N+](=O)[O-])n1CC(O)CN1CCOCC1` (centres undefined): the inhibition in experiment [1] is -5.36%. Same read-out and setting: with `CCOc1ccc(S(=O)(=O)O)c2cccnc12` the figure was 102%.

In the case of `CN(C)[C@@H](CCOc1cccc2ccccc12)c1ccccc1`, in experiment [1], the inhibition is 53%. `C[C@H](CCC(=O)O)[C@H]1CC[C@H]2[C@@H]3C(=O)C[C@@H]4CC(=O)CC[C@]4(C)[C@H]3CC(=O)[C@]12C`: the inhibition in experiment [1] worked out at -6.77%. Still for that read-out and setting: with `C[C@@H](C(=O)O)c1ccc(-c2ccccc2)c(F)c1` the figure was 0.12%. The same measure, in the same setting: with `O=C(O)C1CCC(c2cc3cccnc3c(-c3cccc(F)c3)n2)CC1` (centres undefined) the figure was -5.88%. On to MONOCTANOIN, CHEMBL6066833, for which the inhibition in experiment [2] is -5.59%. For `O=C(NCCN1CCC2(CC1)C(=O)NCN2c1cccc(F)c1)c1ccc(F)c(F)c1`, in experiment [1], the inhibition stood at 7.38%. The same measure, in the same setting: as for `CC(=O)Nc1ccc(Cc2ccc(NC(C)=O)cc2)cc1`, the figure is 37.1%; as for `CN(Cc1cccc(-c2ccccc2)c1)C(=O)Oc1ccc(-c2ccc(C(N)=O)cc2)cc1`, 25.7%. Turning to `CC(=O)N1CCC(NC(=O)c2ccc(F)cc2)CC1`, the inhibition in experiment [1] was found to be 13.7%. Same read-out and setting: as for `COc1cccc(CN2C[Si](C)(C)O[Si](C)(C)C2)c1`, the figure is 9.47%. As for `CCn1c(=O)n(C2=C(CO)CN(CC3CCCCCCC3)CC2)c2ccccc21`, the inhibition in experiment [1] is -8.59%. Same read-out and setting: as for `Cc1cc(Nc2ncnc3ccc(-c4ccc(CNCCS(C)(=O)=O)o4)cc23)ccc1Oc1ccn2ncnc2c1`, the figure is 2.93%.

As for `O=c1c(O)c(-c2ccc(O)c(O)c2)oc2cc(O)cc(O)c12`, in experiment [1], the inhibition was found to be 98.5%. Still for that read-out and setting: with `c1ccc(CCNc2nc(-c3ccccc3)cs2)cc1` the figure was 79.1%; with `O=C(CCn1cnc2c(=O)[nH]cnc21)Nc1ccc(C(=O)O)cc1`, 11.5%; with `COc1cc(OC)c(/C=C/S(=O)(=O)Cc2ccc(OC)c(OP(=O)(O)O)c2)c(OC)c1`, 6.33%. On the same count and under the same terms, with `O=C(O)CNC(=O)c1c(O)c2ccccc2n(Cc2ccccc2)c1=O` the figure was 81.7%; with `Cc1c(C(=O)Nc2ccc(N3CCC(N4CCOCC4)CC3)c(C#N)c2)cnn1-c1ccc(Cl)cc1`, 9.57%; with `COc1ccc(Nc2ccn(-c3ccccc3)n2)cc1`, 101%.

The values above are taken from ChEMBL document CHEMBL4808148, “HDAC6 screening dataset using tau-based substrate in an enzymatic assay yields selective inhibitors and activators” (2021).
